Shown are actives, neighbours in structure and some others; about 3.8% of the full set was active somewhere.
TIM10 inh: TIM10 yeast growth inhibition. actives 1.4% (n = 330,000). inhibition, % at 10 µM. AID 463195. S. cerevisiae TIM10 strain growth, BacTiter-Glo luminescence, 24 h;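 active = inhibition of 40% or more at the single tested concentration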;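 note: wild-type TIM10 isogenic control strain grown at permissive 25 °C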
tim23-1 inh: tim23-1 yeast growth inhibition | actives 1.3% (n = 330,000) | inhibition, % at 20 µM | S. cerevisiae tim23-1 growth, BacTiter-Glo luminescence, 24 h;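 active = growth inhibition of the mutant yeast at or above 50%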;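 note: temperature-sensitive mutant grown at 25 °C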
NLRP3 yeast inh: blocks the NALP3 inflammasome reconstituted in yeast | inhibition, % at 10 µM | AID 2825 | Yeast reconstituted NLRP3/ASC/caspase-1, beta-gal luminescence, 24 h | actives 0.39% (n = 330,000);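 active = inhibition of 50% or more; inactive = inhibition below 50%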
tim10-1 inh: inhibits growth of tim10-1 mutant yeast; S. cerevisiae tim10-1 ts strain growth, BacTiter-Glo, 24 h; inhibition, % at 20 µM; actives 2.2% (n = 330,000);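 active = inhibition of at least 40%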;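 note: mutant grown at 25 °C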
CR mimetic SO: lowers age-related superoxide in aged yeast cells | superoxide response (% of plate mean), % at 10 µM | actives 0.18% (n = 330,000) | S. cerevisiae aged cells, superoxide DHE fluorescence; hits give low values;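 active = superoxide response under a set limit, about three screen SD below normal, cut at about 65% in these data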;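 note: yeast aged for seven days with compound at 30 °C before DHE staining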
tim10-1 confirm: confirmation of tim10-1 mutant yeast growth inhibitors; shares compounds with tim10-1 inh; S. cerevisiae tim10-1 ts strain growth, BacTiter-Glo, 24 h; inhibition, % at 20 µM; actives 56% (n = 7,400);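 active = inhibition of yeast growth at or above a set limit in either of two repeat tests at 20 µM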;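 note: tim10-1 mutant grown at permissive 25 °C to find synthetic lethal compounds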
Numbers stand for hits; – = inactive; · = no result given.

SMILES	TIM10 inh	tim23-1 inh	NLRP3 yeast inh	tim10-1 inh	CR mimetic SO	tim10-1 confirm
FC(F)(F)c1cccc(N2CCN(c3nnnn3-c3ccccc3)CC2)c1	–	–	–	43	–	–
Cc1nn(Cc2ccc(Cl)cc2)c(C)c1NC(=O)c1c(-c2ccccc2)noc1C	–	–	–	43	–	44
Cc1cc2c(n1-c1ccc(Br)cc1)CC(C)(C)CC2=O	–	–	–	49.4	–	32.9
CCOc1ccc(C(=O)/C=C/c2cc(OC)c(OC)c(OC)c2)cc1	–	–	–	45	–	–
CSc1nsc(/C=C/Nc2ccc(C(=O)O)cc2)c1C#N	–	–	–	–	–	·
S=C(NCC1CCCO1)Nc1ccc(Cl)c(Cl)c1 (configuration not stated)	–	–	–	41	–	–
CC1CCC(NC(=O)C2CCC(CNc3c(N4CCCCC4)c(=O)c3=O)CC2)CC1 (configuration not stated)	–	–	–	–	–	·
CC(C(=O)NCC1CCCCC1)N1CCN(S(=O)(=O)/C=C/c2ccccc2)CC1 (configuration not stated)	–	–	–	41	–	–
Cc1cc(C)nc(NC(=S)NC(=O)c2ccccc2)n1	–	–	–	–	–	·
NS(=O)(=O)c1ccc(CCNC(=O)C(=O)C2C(=O)Nc3ccccc32)cc1 (configuration not stated)	–	–	–	–	–	·
Nc1nnnn1/N=C/c1ccc(Cl)cc1	–	–	–	–	–	·
O=c1oc2ccccc2cc1NCc1ccccc1O	–	–	–	41	–	–
O=c1c2ccccc2sc2ccc(C#CC3(O)CCCCC3)cc12	–	–	–	41.2	–	35.2
Cc1cc(/C=C2\Sc3ccccc3N2C)cc(C)[n+]1CC1CCCO1 (configuration not stated)	–	–	–	57	·	–
Cc1cccc2sc(N(CCCN(C)C)C(=O)c3ccc(C(=O)c4ccccc4)cc3)nc12	–	–	–	43	–	–
O=C(COC(=O)c1ccc(F)cc1F)NCc1ccc2c(c1)OCO2	–	–	–	–	–	·
CCCOC(=O)c1ccc(Oc2c(-c3ccc(OCC)cc3O)n[nH]c2C)cc1	–	–	–	41.2	–	–
Cc1ccc(S(=O)(=O)CC(=O)Nc2ccc3nc(C)sc3c2)cc1	–	–	–	–	–	·
NS(=O)(=O)c1ccc(N=Nc2ccc(O)c3ncccc23)cc1	–	–	–	–	–	·
COc1ccccc1N1CCN(S(=O)(=O)c2ccc3nc(-c4ccccc4)[nH]c3c2)CC1	–	–	–	42.0	–	–
CCc1nnc(NC(=O)C2COc3ccccc3O2)s1 (configuration not stated)	–	–	–	–	–	·
O=C1C(Cc2ccccc2)Nc2ncnc(N3CCc4ccccc4C3)c2N1Cc1ccc(Br)cc1 (configuration not stated)	–	–	–	41	–	–
Clc1ccc(-c2nnc(Sc3nc4ccccc4o3)c3ccccc23)cc1	–	–	–	41.6	–	–
CS(=O)(=O)c1ccccc1-c1nc(-c2ccc(C(F)(F)F)cc2)no1	–	–	–	40	–	–
Cc1ccc(-c2nnn(C/C(N)=N/O)n2)cc1	–	–	–	–	–	·
SMILES	TIM10 inh	tim23-1 inh	NLRP3 yeast inh	tim10-1 inh	CR mimetic SO	tim10-1 confirm
COc1ccc(CC(=O)O/N=C(\N)Cc2cccc3ccccc23)cc1OC	–	–	–	58	–	48
Cc1ccc2[nH]c3c(=O)n4c(nc3c2c1)SCC4	–	–	–	45.0	–	–
O=C(NCC(=O)N1CCCCCCC1)c1cccc([N+](=O)[O-])c1	–	–	–	–	–	·
O=C(OCCN1CCCCC1)c1cccc(Cl)c1	–	–	–	–	–	·
COc1ccccc1-n1ccnc(SCC(=O)NCCc2ccccc2)c1=O	–	–	–	–	–	·
Cc1cc(C)nc(-n2nc(C)cc2NC(=O)CN2CCCC(C)C2)n1 (configuration not stated)	–	–	–	44	–	–
Cc1nc(N2CCN(C(=O)COc3ccccc3)CC2)c2c(C)c(C)sc2n1	–	–	–	41	–	–
Cc1ccc(S(=O)(=O)NCc2ccccc2)cc1C(=O)NCCc1ccc(S(N)(=O)=O)cc1	–	–	–	–	–	·
CSc1ccccc1OCc1cc(C(=O)N2CCN(c3ncccn3)CC2)no1	–	–	–	46	–	–
Cc1c(/C=N/NC(=O)CNc2ccccc2)c2ccccn2c1C(=O)c1ccccc1	–	–	–	40.1	–	–
O=C(CCCOc1ccc(Cl)cc1Cl)N/N=C/c1ccc(Cl)cc1	–	–	–	–	–	·
COc1cc(C(=O)NC(C(=O)Nc2cccc(C(C)=O)c2)C(C)C)cc(OC)c1OC (configuration not stated)	–	–	–	–	–	·
CC(=O)Oc1ccc2c(=O)oc(-c3ccccc3C)nc2c1	–	–	–	44	–	40
O=C(OCc1nc2ccccc2s1)C1CCN(S(=O)(=O)c2cccs2)CC1	–	–	–	48	–	–
O=C(NCc1ccccc1)c1onc(CSc2ccc(F)c(F)c2)c1C(=O)NCc1ccccc1	–	–	–	–	–	·
COc1ccccc1N1CCN(C(=O)c2ccc3[nH]c(C)c(C)c3c2)CC1	–	–	–	42.3	–	–
CN(C(=O)Cn1nc(Cl)ccc1=O)C1CCCN(Cc2ccccc2F)C1 (configuration not stated)	–	–	–	–	–	·
O=C(NCc1cccc(C(F)(F)F)c1)c1ccc2c(c1)OCO2	–	–	–	–	·	·
O=C1CC(SCc2nc3ccccc3[nH]2)C(=O)N1c1ccc(F)cc1 (configuration not stated)	–	–	–	–	–	·
O=S(=O)(c1ccc2c(c1)OCCO2)N1CCC(O)(c2ccc(Cl)cc2)CC1	–	–	–	49.5	–	35.8
COc1ccc(CC(=O)NNC(=O)COc2ccc(C)cc2)cc1S(=O)(=O)N1CCOCC1	–	–	–	–	–	·
CC(=Nc1ccc(O)cc1)c1sc2ccccc2c1O	–	–	–	–	–	·
C=CCn1c(Cc2cccs2)nnc1SCC(=O)c1cccc(Br)c1	–	–	–	41	–	–
Fc1ccc(COc2ccccc2C(=S)N2CCCC2)cc1	–	–	–	–	–	·
Cc1nn(Cc2ccccc2)c(C)c1C(=O)OCC(=O)c1cc(C)n(C2CC2)c1C	–	–	–	–	–	·
SMILES	TIM10 inh	tim23-1 inh	NLRP3 yeast inh	tim10-1 inh	CR mimetic SO	tim10-1 confirm
Cc1ccccc1CNC(=O)c1ccc(Cl)c([N+](=O)[O-])c1	–	–	–	43	–	–
COc1ccc(-c2oc3cccnc3c2/C=C/c2ccc(OC)c(OC)c2)cc1	–	–	–	41	–	–
CCOC(=O)C1=C(COC(=O)c2cccnc2Cl)NC(=O)NC1C (configuration not stated)	–	–	–	–	–	·
O=C(COC(=O)C1(c2ccc(Cl)cc2)CCCC1)Nc1ncc(C(F)(F)F)cc1Cl	–	–	–	42	–	–
COC(=O)c1c(N2C(=O)[C@H]3[C@@H](C2=O)[C@]2(C(=O)Nc4ccccc42)N2CCC[C@@H]32)sc(C)c1C	–	–	–	–	–	·
Cc1ccc2cccc(OCc3ccc(Br)cc3)c2n1	–	–	–	44	–	–
